Among the test systems are DU-145 prostate; K-562 leukemia; MALME-3M melanoma; MDA-MB-231 breast; RXF 393 renal; SF-268 CNS; SF-295 CNS; SF-539 CNS; UACC-257 melanoma; M14 melanoma.
Common to all, as to experiment: NCI-60 one-dose screen, 48 h (100 = growth as untreated, 0 = no growth, -100 = all killed)
What all share (settings): 10 µM

SMILES strings stand for the structures. Compounds without any hit were thinned out: in the full panel of roughly 83,000, 20% have a hit.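 Each cell line was grown in a 96-well plate and treated with one concentration of compound for 48 hours. Values below 10 were considered active.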 Unmarked numbers belong to inactive results. Active and inactive are the calls of the source.

Regarding `CCCCC(CC)COC(C)=O` (stereo not given), the growth is 106% with DU-145 prostate; 95.1% in the test on K-562 leukemia; 96.4% in the test with MALME-3M melanoma; 106% with MDA-MB-231 breast; 117% in the test on RXF 393 renal; 96.6% in the test with SF-268 CNS. Also, the growth was 99.3% in the test with SF-295 CNS, 92.1% in the test with SF-539 CNS, 104% in the test with UACC-257 melanoma and 102% in the test on M14 melanoma.

For the compound `Cc1ccc(C(=O)NC2c3ccccc3Oc3ccccc32)cc1`, the growth in the test on DU-145 prostate was 88.2%; in the test on K-562 leukemia it was 14.3%; with MALME-3M melanoma, 53.2%; with MDA-MB-231 breast, 58.4%; in the test on RXF 393 renal, 74.9%; with SF-268 CNS, 64.1%. In addition, the growth with SF-295 CNS was 24.8%; in the test with SF-539 CNS, 61.3%; in the test with UACC-257 melanoma, 57.7%; in the test on M14 melanoma, 36%.

For the compound `C=C[Si](OC(C)=O)(OC(C)=O)OC(C)=O`, the growth in the test with DU-145 prostate is 116%; with K-562 leukemia, 98.7%; in the test on MALME-3M melanoma, 85.6%; with MDA-MB-231 breast, 118%; in the test on RXF 393 renal, 117%; with SF-268 CNS, 99.4%. Moreover, the growth in the test on SF-295 CNS is 96.9%; with SF-539 CNS it was 96.8%; in the test on UACC-257 melanoma it was 105%; in the test with M14 melanoma, 99.5%.

Take `c1ccc2c(N3CCCCC3)ncnc2c1`: the growth with DU-145 prostate is 112%; in the test on K-562 leukemia, 94.3%; with MALME-3M melanoma it was 142%; in the test on MDA-MB-231 breast, 96.5%; in the test with RXF 393 renal, 105%; in the test on SF-268 CNS, 102%. For the same compound, the growth in the test on SF-295 CNS is 109%; in the test on SF-539 CNS it was 85.3%; with UACC-257 melanoma, 90.2%; in the test on M14 melanoma, 100%.

Regarding `COc1ccc(-c2cc3c(nn2)-c2ccccc2C3=O)cc1`, the growth in the test with DU-145 prostate is 21.2%; with K-562 leukemia it was 21.9%; with MALME-3M melanoma, -21.1% (active); in the test with MDA-MB-231 breast, 59.5%; in the test with RXF 393 renal it was 71.8%; in the test with SF-268 CNS, 39.1%. In addition, the growth is -40.7% (active) with SF-295 CNS, 82.1% in the test with SF-539 CNS, 69.6% in the test on UACC-257 melanoma and 42.9% with M14 melanoma.

For `COc1ccc(C)cc1OC`, the growth with DU-145 prostate is 99.6%; in the test with K-562 leukemia, 92.9%; in the test on MALME-3M melanoma it was 97%; in the test on MDA-MB-231 breast, 107%; in the test on RXF 393 renal, 117%; with SF-268 CNS it was 98.4%. Further, the growth was 95.7% in the test on SF-295 CNS, 109% in the test with SF-539 CNS, 93.9% in the test on UACC-257 melanoma and 115% in the test with M14 melanoma.

With `N#Cc1c(N)sc(=S)c2c1CCCC2`, the growth in the test on DU-145 prostate is 113%; in the test with K-562 leukemia, 113%; with MALME-3M melanoma it was 119%; in the test on MDA-MB-231 breast, 111%; in the test with RXF 393 renal, 118%; with SF-268 CNS, 104%. In addition, the growth in the test on SF-295 CNS was 110%; in the test with SF-539 CNS it was 110%; in the test on UACC-257 melanoma, 110%; with M14 melanoma, 116%.

In the case of `CCCCCCCCO`, the growth was 104% in the test on DU-145 prostate; 101% in the test on K-562 leukemia; 106% with MALME-3M melanoma; 118% in the test with MDA-MB-231 breast; 106% with RXF 393 renal; 108% in the test with SF-268 CNS. In addition, the growth with SF-295 CNS was 108%; with SF-539 CNS, 97.4%; in the test with UACC-257 melanoma, 101%; with M14 melanoma, 105%.

As for `Cc1cccc(CO)c1`, the growth was 98.1% in the test on DU-145 prostate; 97.7% in the test with K-562 leukemia; 104% with MALME-3M melanoma; 104% in the test on MDA-MB-231 breast; 121% in the test with RXF 393 renal; 95.4% in the test on SF-268 CNS. For the same compound, the growth in the test on SF-295 CNS is 100%; in the test with SF-539 CNS, 108%; with UACC-257 melanoma, 99.9%; in the test on M14 melanoma, 108%.

For the compound `CCOC(=O)CSc1c([N+](=O)[O-])ncn1C`, the growth in the test with DU-145 prostate was 105%; in the test with K-562 leukemia, 109%; with MALME-3M melanoma, 80.4%; in the test on MDA-MB-231 breast it was 96.5%; with RXF 393 renal it was 103%; with SF-268 CNS, 103%. For the same compound, the growth was 102% in the test on SF-295 CNS, 94.3% with SF-539 CNS, 94.6% with UACC-257 melanoma and 94.1% in the test on M14 melanoma.

Turning to `O=C(O)C(O)c1ccccc1` (stereo not given), the growth in the test on DU-145 prostate is 106%; in the test on K-562 leukemia, 111%; with MALME-3M melanoma it was 99.9%; in the test on MDA-MB-231 breast, 107%; in the test with RXF 393 renal it was 102%; in the test with SF-268 CNS, 98.8%. For the same compound, the growth in the test with SF-295 CNS was 107%; in the test on SF-539 CNS it was 94%; in the test on UACC-257 melanoma, 102%; in the test with M14 melanoma it was 97.8%.

Take `COc1ccc2c(NCCCCCCCCNc3c4ccccc4nc4cc(OC)ccc34)c3ccccc3nc2c1`: the growth in the test with DU-145 prostate was -100% (active); in the test with K-562 leukemia, -100% (active); in the test on MALME-3M melanoma, -98.1% (active); with MDA-MB-231 breast, -89.5% (active); in the test with RXF 393 renal, -74.3% (active); with SF-268 CNS, -99.3% (active). Moreover, the growth was -92.1% (active) with SF-295 CNS, -100% (active) in the test with SF-539 CNS, -88.8% (active) in the test with UACC-257 melanoma and -100% (active) in the test with M14 melanoma.

With `O=C(O)c1cc([N+](=O)[O-])ccc1Cl`, the growth in the test with DU-145 prostate is 121%; in the test with K-562 leukemia, 97.7%; with MALME-3M melanoma, 131%; with MDA-MB-231 breast it was 101%; in the test on RXF 393 renal, 112%; in the test on SF-268 CNS, 114%. Also, the growth in the test on SF-295 CNS is 101%; with SF-539 CNS it was 105%; in the test with UACC-257 melanoma, 99.5%; in the test with M14 melanoma, 114%.

Take `Cc1cccc([N+](=O)[O-])c1Cl`: the growth with DU-145 prostate is 105%; in the test on K-562 leukemia, 119%; in the test on MALME-3M melanoma, 109%; with MDA-MB-231 breast, 113%; in the test with RXF 393 renal it was 103%; with SF-268 CNS, 101%. For the same compound, the growth in the test with SF-295 CNS is 104%; in the test on SF-539 CNS, 105%; with UACC-257 melanoma it was 105%; in the test with M14 melanoma, 106%.

Consider `C[N+](C)=c1ccc2nc3c(cc(Nc4ccccc4)c4ccccc43)oc-2c1`, for which the growth in the test with DU-145 prostate is 55.4%; in the test on K-562 leukemia, 38.5%; in the test with MALME-3M melanoma it was 28.2%; in the test on MDA-MB-231 breast, 47%; with RXF 393 renal it was 69.2%; in the test on SF-268 CNS it was 80.3%. For the same compound, the growth in the test with SF-295 CNS is 59.5%; with SF-539 CNS, 74.3%; in the test with UACC-257 melanoma it was 38.6%; in the test on M14 melanoma it was 33.9%.

Regarding `Cc1cc(C(C)(C)C)cc(C)c1Br`, the growth in the test on DU-145 prostate is 121%; in the test on K-562 leukemia, 111%; in the test on MALME-3M melanoma, 135%; in the test on MDA-MB-231 breast it was 108%; with RXF 393 renal, 113%; with SF-268 CNS it was 102%. The growth in the test on SF-295 CNS was 103%; in the test with SF-539 CNS it was 94.9%; in the test on UACC-257 melanoma, 105%; with M14 melanoma it was 98.5%.

For the origin of these results see PubChem BioAssay (NCI).
